A3G deaminase = APOBEC3G DNA deaminase inhibitors, primary screen, biochemical, fluorescence, single-stranded DNA substrate, uHTS; recombinant A3G, ssDNA deamination FAM/TAMRA fluorescence; DNA dC->dU-editing enzyme APOBEC-3G (Homo sapiens), Q9HC16; inhibition, % at 20 µM; 330,000 compounds, 0.28% hits; AID 493012, 2011;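 active means inhibition of at least 40% at 20 µM, with no more than 30% in the related APOBEC3A deaminase screen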;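 further: plate controls were DMSO wells with A3G for no effect and wells lacking A3G enzyme for full effect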
Target sequence (Q9HC16 whole entry, looked up): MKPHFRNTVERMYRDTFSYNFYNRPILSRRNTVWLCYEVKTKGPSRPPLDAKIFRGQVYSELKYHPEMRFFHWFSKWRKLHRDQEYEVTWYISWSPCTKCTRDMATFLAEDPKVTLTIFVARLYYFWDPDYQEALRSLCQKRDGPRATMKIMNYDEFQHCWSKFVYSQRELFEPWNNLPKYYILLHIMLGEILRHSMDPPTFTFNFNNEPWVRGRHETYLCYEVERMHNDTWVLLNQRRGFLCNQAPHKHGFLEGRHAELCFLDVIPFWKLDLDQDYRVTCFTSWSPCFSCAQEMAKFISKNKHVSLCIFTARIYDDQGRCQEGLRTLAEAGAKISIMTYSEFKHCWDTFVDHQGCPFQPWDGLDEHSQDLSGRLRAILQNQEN
APOBEC3A inh = APOBEC3A ssDNA deaminase inhibitors, primary screen, selectivity assay for APOBEC3G inhibitor project, biochemical, FAM/TAMRA oligo cleavage fluorescence; inhibition, % at 20 µM; AID 493011, 2011; 330,000 compounds, 0.41% hits; recombinant A3A, FAM/TAMRA ssDNA deamination fluorescence; DNA dC->dU-editing enzyme APOBEC-3A (Homo sapiens), P31941;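 active means at least 40% inhibition at 20 µM here, with at most 30% in a related deaminase screen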;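 further: plate controls were A3A with DMSO for no effect and wells lacking A3A enzyme for full effect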
Target sequence (P31941 whole entry, looked up): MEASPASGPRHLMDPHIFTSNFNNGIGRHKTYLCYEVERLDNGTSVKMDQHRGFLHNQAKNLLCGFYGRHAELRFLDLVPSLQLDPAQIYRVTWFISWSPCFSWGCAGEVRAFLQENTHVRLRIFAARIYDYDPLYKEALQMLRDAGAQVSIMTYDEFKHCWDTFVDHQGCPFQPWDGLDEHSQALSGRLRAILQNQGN
PolyA inhibitor = polyadenylation inhibitors in yeast reporter cells, primary screen, luminescence, S. cerevisiae; S. cerevisiae SKY197-pL101 polyadenylation reporter, beta-gal luminescence; efflux-impaired pdr1/pdr3 knockout yeast; score 100 = 6 SD above DMSO; activity score, % at 12 µM; AID 1875, 2009; 300,000 compounds, 0.02% hits;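 active means lowest replicate activity score at least 50, where 100 means six control SD above control mean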;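 further: yeast exposed to compound for 9 h at 30 °C; higher score means more reporter readthrough which indicates perturbed polyadenylation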
NALP1 yeast inh = NALP1 inflammasome inhibitors in reconstituted yeast, colorimetric, S. cerevisiae, triplicate retest | S. cerevisiae NALP1/ASC/caspase-1 growth, X-gal OD620, 72 h | inhibition, % at 10 µM | 280,000 compounds, 0.61% hits; in the data active means inhibition mostly above about 24%, no sharp cut-off; inactive means mostly below about 32%
APOBEC3A confirm = APOBEC3A deaminase inhibitors, retest, confirmation, selectivity assay for APOBEC3G inhibitor project, biochemical, single concentration, fluorescence readout | inhibition, % at 20 µM | recombinant A3A, ssDNA deaminase UDG fluorescence assay | 1,400 compounds, 63% hits | AID 493151, 2011 | shares compounds with APOBEC3A inh;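 active means inhibition reaching a set limit, 80% of the first screen's cutoff, at 20 µM in any replicate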;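 further: plate controls were DMSO wells with A3A for no effect and wells lacking A3A enzyme for full effect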
UDG ctr A3A = E. coli UDG inhibitors, confirmation, counter-screen for APOBEC3A inhibitor project, biochemical, single concentration, fluorescence, FAM/TAMRA oligo; inhibition, % at 20 µM; AID 504714, 2011; shares compounds with APOBEC3A inh; 1,000 tested, under 10 active; UDG counterscreen, FAM/TAMRA uracil oligo fluorescence; call rule not given here
Active calls of the source: *; · = no result given. An excerpt weighted towards active compounds, which were near 1.2% of everything screened.

SMILES | A3G deaminase | APOBEC3A inh | PolyA inhibitor | NALP1 yeast inh | APOBEC3A confirm | UDG ctr A3A
CCc1ccc2nc(N(CCN(C)C)C(=O)/C=C/c3cccs3)sc2c1 | -6.2 | -4.1 | 1.0 | 26.7 | · | ·
O=C(CSC1=NS(=O)(=O)c2ccccc2N1)N1CCCCC1 | -3.7 | -0.9 | 7.4 | · | · | ·
CCn1c(C)[n+](CC)c2ccc(S(=O)(=O)NC)cc21 | 21.0 | 76.1* | 3.0 | 5.0 | 48.8* | -1.8
Cc1ccc(S(=O)(=O)Nc2cccc(C(=O)NCC(c3ccc(F)cc3)N3CCOCC3)c2)cc1 (stereo not given) | -1.5 | -0.3 | · | · | · | ·
CCCOc1ccc(C(=O)Nc2ccccc2[N+](=O)[O-])cc1 | -2.0 | 75.6* | -17.5 | · | -8.0 | -3.4
Cn1ncc(Br)c1C(=O)N/N=C/c1cccc(OC2CSC2)c1 | -2.1 | -0.3 | -5.7 | 3.2 | · | ·
CCn1cc(/C=C(\NC(=O)c2ccccc2F)C(=O)NCCN2CCOCC2)c2ccccc21 | -2.3 | 80.5* | -10.8 | -7.0 | -6.6 | 1.5
CC(=O)OCC[n+]1c(C)n(-c2ccccc2)c2ccc(Cl)cc21 | 11.4 | 41.6* | -10.2 | -5.8 | 84.5* | -2.7
COc1ccc(Cc2nc3ccc(C(=O)NCC4COCCO4)cc3o2)cc1OC (stereo not given) | 0.6 | -3.2 | 5.2 | 7.2 | · | ·
CCOC(=O)c1ccc2c(c1)n(CC)c(C)[n+]2CC | 13.1 | 72.5* | 10.1 | -2.4 | 68.8* | -2.4
CCC(C)NC(=O)CSc1ccc(S(=O)(=O)N(C)C2CCCCC2)cn1 (stereo not given) | -8.9 | 41.8* | · | · | -3.7 | 2.4
CC(=O)OC(C[N+]1(C)CCCCCC1)c1ccccc1 (stereo not given) | 14.1 | 78.8* | 17.4 | -2.8 | 69.3* | -2.1
Cc1nc(Nc2ccc3c(c2)OCCO3)c2oc3ccccc3c2n1 | -3.9 | -2.5 | -32.2 | 17.4 | · | ·
OCCNCCCOc1ccc(Cl)cc1Br | -5.3 | 1.2 | 18.0 | 1.9 | · | ·
Cc1ccc(C(=O)OC(C)C(=O)Nc2ccc(Cl)cn2)s1 (stereo not given) | -6.3 | 1.5 | · | · | · | ·
CCN(CC(=O)Nc1cc(Cl)ccc1C)C(=O)c1cc([N+](=O)[O-])ccc1N1CCOCC1 | 2.7 | 79.7* | -0.5 | · | -0.4 | ·
Nc1c(N(CCC2=CCCCC2)C(=O)C2CC2)c(=O)[nH]c(=O)n1Cc1ccccc1 | -1.4 | -0.5 | -17.2 | 16.9 | · | ·
Oc1ccc(CCNc2ncnc3ccc(Cl)cc23)cc1 | -4.3 | -1.0 | 3.9 | 12.4 | · | ·
O=S(=O)(NCC(c1ccc2c(c1)OCO2)N1CCOCC1)c1ccc(Br)cc1 (stereo not given) | -5.2 | -4.7 | -14.1 | · | · | ·
CC1CCCC(NC(=O)NC(=O)COC(=O)c2ccc(O)cc2O)C1C (stereo not given) | 5.0 | 84.6* | · | · | 32.6* | -2.3
COc1ccc(CCCc2nnc(SCC(=O)Nc3ccc(OC)cc3)o2)cc1 | 16.5 | 45.1* | 8.3 | 16.4 | 70.6* | 5.9
O=C1Nc2c(c(=O)[nH]c(=O)n2-c2ccccc2)C(C(F)(F)F)(C(F)(F)F)N1 | -3.6 | 0.2 | 12.2 | 11.1 | · | ·
O=C(CN1CCOCC1)OCCCc1ccccc1 | -1.5 | -1.4 | -3.2 | -3.3 | · | ·
O=C(Nc1ccc2c(c1)OCCO2)c1ccc(Cl)c([N+](=O)[O-])c1 | -3.7 | -1.7 | -6.4 | 6.6 | · | ·
CCOc1ccc(/C(C)=N/NC(=O)Cn2nc([N+](=O)[O-])cc2C)cc1 | -0.5 | -6.6 | -9.3 | 11.7 | · | ·
SMILES | A3G deaminase | APOBEC3A inh | PolyA inhibitor | NALP1 yeast inh | APOBEC3A confirm | UDG ctr A3A
O=C(c1ccccc1Cc1ccccc1)N1CCN(S(=O)(=O)c2ccccc2[N+](=O)[O-])CC1 | -1.2 | 46.4* | 5.4 | · | 22.5 | 11.7
CC(CC(F)(F)F)N1CCC(n2nccc2NC(=O)CCOc2ccccc2)CC1 (stereo not given) | -9.0 | -5.4 | -4.7 | 17.5 | · | ·
Cc1cnc(NC(=O)CC(C)c2ccccc2)s1 (stereo not given) | -3.7 | -1.0 | 10.3 | 19.3 | · | ·
Cc1cc(C)nc(SCc2nnc(SCC(=O)Nc3ccc(Cl)c(C(F)(F)F)c3)o2)n1 | -2.3 | 69.6* | -7.7 | 13.7 | -3.1 | 19.2
C[N+]1(CN2C(=O)C3C4C=CC(C4)C3C2=O)CCCCC1 (stereo not given) | 24.6 | 68.0* | -12.2 | 12.4 | 68.3* | -1.6
CCC(=O)Nc1ccc(N2CCOCC2)c(S(=O)(=O)Nc2ccc(Cl)cc2)c1 | 37.1 | 1.8 | · | · | · | ·
CNC(=S)N(CCc1c(C)[nH]c2ccccc12)Cc1cccnc1 | -3.2 | -1.2 | 7.9 | 7.9 | · | ·
CC1(C)CC(N2CCN(c3ccccc3)CC2)=CC(=[N+]2CCCC2)C1 | 18.1 | 44.1* | -3.7 | 11.7 | 66.0* | -5.3
CCn1c(/C=C/N(C(C)=O)c2ccccc2)[n+](CC)c2ccc(Cl)cc21 | 29.1 | 63.0* | -5.2 | 21.7 | 64.5* | 0.5
CC(C)(C)c1ccc2c(c1)N(CC(=O)O)C(=O)CO2 | -6.1 | 0.4 | -9.0 | 0.8 | · | ·
COc1cc(/C=C/c2cc[n+](C)cc2)ccc1OCC(=O)Nc1ccc(Cl)c(Cl)c1 | 12.9 | 80.8* | 26.1 | 19.3 | 77.5* | 4.1
COCCCNC(=O)c1ccccc1N(Cc1ccccc1)S(=O)(=O)c1ccccc1 | 7.8 | 54.6* | 12.4 | 4.1 | 2.7 | ·
COc1ccc(C(=O)NC2CCN(CC(=O)N3CCCCC3)CC2)cc1 | 4.4 | 41.4* | 5.7 | 25.4 | 5.5 | ·
Cc1ccsc1/C=N/n1c(-c2cccnc2)n[nH]c1=S | 39.6 | -7.4 | 5.8 | 5.8 | · | ·
COc1cc(C(C)=O)ccc1OCC(O)CN1CCN(c2cc(C)cc(C)c2)CC1 (stereo not given) | 0.8 | -2.5 | -10.8 | 3.1 | · | ·
Cc1ccc(S(=O)(=O)N2CCN(C(=O)COC(=O)CCOc3ccccc3C)CC2)c(C)c1 | 15.4 | 46.7* | · | · | 61.5* | -0.7
COc1ccc(CCNC(=O)c2ccc(CS(=O)Cc3ccc(C)cc3)o2)cc1OC (stereo not given) | -7.0 | -3.6 | -2.5 | 16.0 | · | ·
Cc1ccc(CSc2ncn(-c3ccccc3)n2)cc1 | 9.6 | 40.8* | -11.4 | 11.3 | 1.8 | ·
CC(C)CN(C(=O)CCCc1nc2ccccc2c(=O)[nH]1)c1c(N)n(Cc2ccccc2)c(=O)[nH]c1=O | 4.2 | 42.2* | -3.9 | · | 2.0 | ·
CC(C)(C)c1cc(C(=O)NNC(=O)Nc2cccc(Cl)c2)n(Cc2ccccc2)n1 | -7.1 | -0.2 | 2.0 | 14.4 | · | ·
CCC(C)NC(=O)C1CCN(S(=O)(=O)c2cccc3nonc23)CC1 (stereo not given) | -8.3 | -0.3 | 16.3 | 2.3 | · | ·
